Measurements taken from PubChem BioAssay AID624331 (National Center for Advancing Translational Sciences (NCATS), 2012).
Records with an inconclusive call do not appear. A call without a number means that no potency is given here. Active and inactive are the calls of the source. The call rests on the fitted dose curve; in most records, active means well fitted activation curve with a large enough effect; inconclusive means small, poorly fitted or top-dose-only effect; inactive means no such curve, though single readings can be large or run the other way.

Experiment: qHTS assay for re-activators of p53 using a Luc reporter: Hit Validation with no p53 Expressed
Conditions: p53-null cells, luciferase reporter counter-screen; series mostly up to 46.1 µM
Method in brief: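 Without p53 expression, cells (1000/well, Opti-MEM + 10% FBS) were exposed 24 h at 37 deg C to compounds in a 1:5 series from 10 mM stock (top 46.1 µM in well). Luminescent signal read 10 min after Amplite addition; actives flag unspecific activation.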
Potency means the concentration at half of the fitted maximal effect.

| Compound | Potency |
| --- | --- |
| Cc1ccc2cc3c(N)c(C(=O)N4CCOCC4)sc3nc2c1 | inactive |
| CCOC(=O)N1CCN(S(=O)(=O)c2ccc(C(=O)NNc3nc4c(C)cc(C)cc4s3)cc2)CC1 | inactive |
| CN(C)c1ccc(CNC2CC(C)(C)NC(C)(C)C2)cc1 | inactive |
| Cc1cc([N+](=O)[O-])ccc1NC(=O)/C=C/c1cccs1 | inactive |
| Cc1ccc2nc(-c3ccc(NC(=O)CCN4C(=O)c5ccccc5C4=O)cc3)sc2c1 | inactive |
| Cc1ccc(C(=O)NCC(=O)N2CCCCCC2)cc1 | inactive |
| COc1ccc(N2CCN(C3CCCN(Cc4cccc(OC)c4)C3)CC2)cc1 (centres undefined) | inactive |
| O=C(C1CCCN1S(=O)(=O)c1ccc(Cl)cc1)N1CCOCC1 (centres undefined) | inactive |
| CCOC(=O)c1c(C)[nH]c(C(=O)CSc2ccccc2)c1C | inactive |
| CCCS(=O)(=O)N1CCC(C(=O)NCCN(CC)c2ccccc2)CC1 | inactive |
| COc1ccc2c(c1OC)C(=O)OC2Nc1nc(-c2cc3ccccc3oc2=O)cs1 (centres undefined) | inactive |
| O=c1c2ccccc2oc2ccc(-c3ccc4cc[nH]c4c3)cc12 | inactive |
| COc1ccc([N+](=O)[O-])cc1NC(=O)CSCc1ccc(Br)cc1 | inactive |
| C/C(=N\NC(=S)NC1CCCCC1)c1ccccc1 | inactive |
| Cc1ccc(-n2c(C)cc(C(=O)CSc3nnc4ccccn34)c2C)cc1 | 0.731 µM (active) |
| CCN1CCN(Cc2ccc(NC(=O)Nc3ccccc3)cc2)CC1 | inactive |
| OCc1cc(Br)ccc1OCc1nc2ccccc2s1 | inactive |
| O=C(O)/C=C/c1nc(-c2ccccc2)n2ccccc12 | inactive |
| Cc1csc(NC(=O)/C=C/c2ccco2)n1 | inactive |
